Source: PubChem BioAssay AID588342 (National Center for Advancing Translational Sciences (NCATS), 2011)
Out of some 360,000 compounds screened, about 25,000 (6.9%) were called active. Another 9% or so got no clear call; they are omitted. Calls come from the whole dose curve; as a rule, active = well fitted inhibition curve with a large enough effect; inconclusive = small, poorly fitted or top-dose-only effect; inactive = flat fitted curve, though single readings scatter. The sample as a whole holds a higher share of actives than the screen did.

molecular target: Luciferin 4-monooxygenase (Photinus pyralis) (UniProt P08659); assay: qHTS profiling assay for firefly luciferase inhibitor/activator using purifed enzyme and Km concentrations of substrates (counterscreen for miR-21 project); conditions: purified FLuc, luminescence inhibition; series mostly up to 57.5 µM; activity change, negative = inhibition: at the top concentration; note: nearly all actives have a fitted effect of over 55% in size;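 for activity change, negative = inhibition: plate controls were vehicle for no effect and reference inhibitor for full effect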
How it was run: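 Biochemical qHTS of compounds, final roughly 60 µM downward over six points, against 10 nM purified firefly luciferase using Km concentrations of substrates (10 uM D-luciferin, 10 uM ATP) in Tris acetate pH 7.5 buffer; luminescence output.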
Potency is the fitted concentration of half-maximal effect.

Luciferin 4-monooxygenase (Photinus pyralis), sequence (P08659 whole entry, looked up): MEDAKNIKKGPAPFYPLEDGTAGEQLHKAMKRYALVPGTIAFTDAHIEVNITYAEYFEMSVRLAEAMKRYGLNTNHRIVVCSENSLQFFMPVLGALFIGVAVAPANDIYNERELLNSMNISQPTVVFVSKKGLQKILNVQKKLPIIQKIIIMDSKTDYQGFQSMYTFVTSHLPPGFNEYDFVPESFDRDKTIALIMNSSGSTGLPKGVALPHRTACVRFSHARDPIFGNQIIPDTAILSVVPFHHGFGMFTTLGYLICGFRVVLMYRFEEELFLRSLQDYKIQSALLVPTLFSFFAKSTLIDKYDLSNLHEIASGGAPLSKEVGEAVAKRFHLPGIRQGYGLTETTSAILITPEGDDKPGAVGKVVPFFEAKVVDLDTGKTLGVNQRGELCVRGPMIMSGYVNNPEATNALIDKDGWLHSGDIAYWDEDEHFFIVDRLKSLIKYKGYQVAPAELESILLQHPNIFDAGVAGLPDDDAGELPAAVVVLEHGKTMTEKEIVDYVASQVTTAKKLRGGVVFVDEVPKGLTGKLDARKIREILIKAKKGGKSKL

SMILES | Potency | activity change, negative = inhibition
Cc1cc(NS(=O)(=O)c2ccc3oc(=O)c4ncn(C)c4c3c2)ccc1Br | – | -16.5% (inactive)
CN(CC(=O)Nc1ccc(N2CCOCC2)cc1)CC(=O)Nc1ccccc1[N+](=O)[O-] | – | 3.24% (inactive)
Cc1ccc(-c2nnc3c4ccccc4c(C)nn23)cc1NC(=O)c1cccc(Br)c1 | – | 3.27% (inactive)
CCCN(C(=O)c1nc2nccc(C)n2n1)c1c(N)n(Cc2ccccc2)c(=O)[nH]c1=O | – | -2.05% (inactive)
NC(=O)c1ccsc1NC(=O)COC(=O)COc1ccc(C=O)cc1 | – | 6.4% (inactive)
O=C(N/N=C/c1ccc(OCC2COCCO2)cc1)c1ccc(Br)cc1 (configuration not stated) | – | -3.87% (inactive)
O=C(COC(=O)c1cccs1)NCc1cccs1 | – | -19.2% (inactive)
O=C(c1cc(-c2ccc(Cl)cc2)on1)N1CCN(c2ccccc2)CC1 | 10.7 µM (active) | –
CCOC(=O)/C(C#N)=C/c1ccc(N2CCCCC2)cc1 | 2.69 µM (active) | –
COC(=O)[C@H](CC(C)C)NC(=O)N1CCCCC1C (some centres not stated) | – | 4.28% (inactive)
O=C(NCc1ccccc1)c1cc(-c2cccc(Cl)c2)on1 | – | 2.29% (inactive)
COC1=C(N2CCOCC2)C(=O)c2ccccc2C1=O | – | -3.41% (inactive)
COc1ccc(C(=O)NC(C)CCc2ccccc2)c(OC)c1 (configuration not stated) | – | -0.702% (inactive)
Cc1ccc(CSc2nc3[nH]ncc3c(=O)[nH]2)cc1 | 13.5 µM (active) | –
COc1ccccc1N1CCN(C(=O)C2Cc3ccccc3CN2C(=O)c2ccco2)CC1 (configuration not stated) | – | 3.04% (inactive)
O=C(O[C@H]1[C@H](Cc2ccccc2)NS(=O)(=O)[C@H]2C[C@@H]3C=C[C@]12O3)c1ccc([N+](=O)[O-])cc1 | – | 4.04% (inactive)
Cc1cc(=O)oc2c(C)c(OC(C)C(=O)NC3CCN(Cc4ccccc4)CC3)ccc12 (configuration not stated) | – | 0.301% (inactive)
CCOCCCNC(=O)c1c(NC(=O)c2nc(SC)ncc2Cl)sc2c1CCCC2 | – | -1.87% (inactive)
Cc1ccc(COc2ccc(/C=N/NC(=O)CN3CCCCC3)cc2)cc1 | – | -13.2% (inactive)
CCOc1ccc(NC(=O)NNC(=O)c2ccc(Cl)cc2Cl)cc1 | – | -1% (inactive)
CCC(C)c1ccc(NC(=S)N2CCCC2)cc1 (configuration not stated) | 15.1 µM (active) | –
Cc1ccc(OCc2nc3ccccc3n2C)cc1 | 3.01 µM (active) | –
CCc1ccc(NC(=O)CN2C(=O)CSC2=O)cc1 | 10.7 µM (active) | –
COc1ccc(NC(=O)CSc2nc3ccccc3n2CC(=O)N2CCCCC2C)cc1 (configuration not stated) | – | -2.28% (inactive)
FC(F)(F)c1cccc(N/N=C/c2ccccc2)c1 | 12 µM (active) | –
Cc1ccc(C)c(CSc2nc(-c3ccco3)nc3c2c(=O)n(C)c(=O)n3C)c1 | – | 0.834% (inactive)

SMILES | Potency | activity change, negative = inhibition
CCOC(=O)c1ccc(NC(=O)c2c(NCc3cccc(OC)c3)sc3c2CCC3)cc1 | – | 0.213% (inactive)
CCN(CC)CCn1c2c(c(SCC(=O)Nc3nc4ccccc4s3)nc1=O)CCCC2 | – | -1.18% (inactive)
O=C(CSc1nc2ccccc2[nH]1)Nc1nc(-c2ccccc2)c(-c2ccccc2)o1 | – | -1.43% (inactive)
O=C(NC1=NCCS1)[C@H](Cc1ccccc1)N1C(=O)c2ccccc2C1=O | – | 2.88% (inactive)
CN(C)CCCNC(=S)N1CCN(c2nc(-c3ccccc3)cs2)CC1 | – | -15.6% (inactive)
CCCCn1c(SCc2ncc(-c3ccccc3)o2)nc2cc(S(N)(=O)=O)ccc21 | – | -17.5% (inactive)
COc1ccc(/C(C)=N/Nc2cc(C(F)(F)F)ccc2Cl)c(OC)c1 | – | 3.38% (inactive)
CN(C)C(=O)COC(=O)c1cccc(S(=O)(=O)N2CC3(C)CC2CC(C)(C)C3)c1 (configuration not stated) | – | 2.76% (inactive)
Cc1ccc(S(=O)(=O)Nc2nc(N)n(-c3ccccc3)n2)cc1 | – | -15.3% (inactive)
CC(C)(C)NC(=O)CSC(=Nc1ccccc1F)NC#N | – | -9.66% (inactive)
Cc1c(C(N)=O)sc2ncn(CCOc3ccccc3)c(=O)c12 | – | -2.28% (inactive)
CCOc1cccc(/C=N/N2C(=O)CSC2=S)c1O | 21.3 µM (active) | –
CC(C)CNC(=S)NC(=O)c1ccc(Cl)cc1 | 12 µM (active) | –
CN(CC(=O)NCCc1ccc(F)cc1)CC(=O)Nc1ccc(F)c(F)c1F | – | 2.43% (inactive)
Nc1c(N(CCCO)C(=O)C2CCCC2)c(=O)[nH]c(=O)n1Cc1ccccc1 | – | 0.813% (inactive)
Cc1ccnc(N2CCCC(C(=O)NC3CC3)C2)n1 (configuration not stated) | – | 0.897% (inactive)
Nc1ccc(S(=O)(=O)Nc2nccc(/C=C/c3ccc(Br)s3)n2)cc1 | – | -10.2% (inactive)
COc1ccc(Br)cc1/C=N/NC(=O)c1cccc(S(=O)(=O)N2CCOCC2)c1 | – | 5.78% (inactive)
COc1cc2c(cc1OC)/C(=C/C(=O)c1ccc(NC(C)=O)cc1)NCC2 | 16.9 µM (active) | –
CNS(=O)(=O)c1cccc(C(=O)NCC2CCCCC2)c1 | – | 0.681% (inactive)
COc1ccc(-c2cn3c(n2)sc2cc(C(=O)Nc4ccc(F)cc4)ccc23)cc1 | – | -11.2% (inactive)
NS(=O)(=O)c1ccc(-c2ccc(/C=C3\SC(=O)NC3=O)o2)cc1 | 13.5 µM (active) | –
O=C(NCC1CCCO1)c1cc2c([nH]c3ccccc32)c(-c2ccc(F)cc2)n1 (configuration not stated) | – | 2.88% (inactive)
Nc1c(N(Cc2ccco2)C(=O)c2cccc(F)c2)c(=O)[nH]c(=O)n1Cc1ccccc1 | – | 2.26% (inactive)
CSc1ncccc1C(=O)Nc1nc2ccc(F)cc2s1 | 19 µM (active) | –
Cn1c(SCC(=O)N/N=C/c2ccc(O)c(O)c2)nc2ccccc21 | – | -14.5% (inactive)
